Experimental findings from ChEMBL document CHEMBL4513146, “CO-ADD screening of Karazin Kharkiv National University (Ukraine) compounds” are described below.

The subject of assay [1] is Staphylococcus aureus. The note with it: Concentration 32 ug.mL-1;; ASSAY_TEST Inhibition of Bacterial Growth; detection method Absorption (OD600); MEDIA CAMHB; plate type 384well; NBS; CORNING #3640; time 18 hr.
Assay [2] relates to Escherichia coli. The note with it: Concentration 32 ug.mL-1;; ASSAY_TEST Inhibition of Bacterial Growth; detection method Absorption (OD600); MEDIA CAMHB; plate type 384well; NBS; CORNING #3640; time 18 hr.

Each structure is given as a SMILES string. Measured potencies and affinities stand elsewhere.

Consider `COc1ccc(CCn2c(=O)c3sccc3n3c(=O)n(Cc4ccc(F)cc4)nc23)cc1OC`, for which the Inhibition is 2.92% in assay [1] and -0.5% in assay [2].

Consider `Cc1cc(C)c(NC(=O)CSc2nnc3c4cc(-c5ccccc5)nn4ccn23)c(C)c1`, for which the Inhibition in assay [1] is reported as 6.45%; in assay [2], -2.49%.

With `COc1ccccc1-n1ccn2c(SCC(=O)Nc3ccc(C)cc3C)nnc2c1=O`, the results for the Inhibition in assay [1] and in assay [2] were 14.03% and -4.75%, respectively.

Regarding `Cc1ccc(NC(=O)Cn2nc3c(SC4CCCCC4)nccn3c2=O)cc1`, the Inhibition in assay [1] is recorded as 10.51%; in assay [2], -0.3%.

Regarding `COc1ccccc1CNC(=O)CSc1nnc2c3cc(-c4ccc(C)cc4)nn3ccn12`, the Inhibition in assay [1] is given as -5.58%; in assay [2], -8.49%.

Consider `COc1ccc(NC(=O)c2ccc3nn(CC(=O)Nc4ccc(S(C)(=O)=O)cc4)c(=O)n3c2)cc1`, for which the Inhibition in assay [1] is 11.72%; in assay [2], -6.83%.

Regarding `O=c1c2sccc2n2c(=O)n(Cc3cccc(F)c3)nc2n1Cc1cccs1`, the Inhibition in assay [1] is reported as -6.6%; in assay [2], -12.16%.

Regarding `CCC(Sc1nnc2c(=O)n(-c3ccc(C)c(C)c3)ccn12)C(=O)Nc1cc(OC)ccc1OC` (centres undefined), the Inhibition in assay [1] is recorded as -17.77%; in assay [2], -11.35%.

As to `CCCNC(=O)Cn1nc2n(Cc3cccs3)c(=O)c3sccc3n2c1=O`, the Inhibition in assay [1] is 6.83%; in assay [2] it was -4.01%.

`COC(=O)c1sccc1NC(=O)Cn1nc2c(Oc3ccc(C)cc3)nc3ccccc3n2c1=O`: the Inhibition is 6.43% in assay [1] and 0.18% in assay [2].

Regarding `CCCn1c(=O)c2sccc2n2c(=O)n(CC(=O)c3cccc(OC)c3)nc12`, the values for the Inhibition in assay [1] and in assay [2] were 2.99% and -2.97%, respectively.

Turning to `COc1ccc(C(=O)CSc2nnc3c(=O)n(-c4ccc(F)c(F)c4)ccn23)cc1OC`, the results for the Inhibition in assay [1] and in assay [2] were 3.91% and -0.1%, respectively.

`COC(=O)c1ccc(NC(=O)Cn2nc3ccc(Sc4ccc(C)cc4)nn3c2=O)cc1`: the results for the Inhibition in assay [1] and in assay [2] were 10.91% and -1.06%, respectively.

With `N#CCn1nc2n(Cc3ccccc3)c(=O)c3ccccc3n2c1=O`, the figures for the Inhibition in assay [1] and in assay [2] were 14.89% and 2.96%, respectively.

For `Cc1ccc(N(Cc2ccccc2)S(=O)(=O)c2ccc3nncn3c2)cc1F`, the Inhibition is -5.44% in assay [1] and -9.13% in assay [2].

With `CCc1ccccc1Sc1nccn2c(=O)n(CC(=O)Nc3cc(Cl)c(OC)cc3OC)nc12`, the Inhibition in assay [1] is given as -16.84%; in assay [2] it was -7.56%.

`CCCCOc1ccc(-c2cc3c4nnc(SCC(=O)NCc5ccc(OC)cc5)n4ccn3n2)cc1`: the values for the Inhibition in assay [1] and in assay [2] were -2.43% and -7.34%, respectively.

For the compound `O=S(=O)(c1cccn2cnnc12)N(Cc1ccc(F)cc1)c1ccc(F)c(F)c1`, the figures for the Inhibition in assay [1] and in assay [2] were 8.71% and -1.75%, respectively.

With `COc1ccc(-c2cc3c4nn(CC(=O)Nc5ccccc5Cl)c(=O)n4ccn3n2)cc1`, the Inhibition in assay [1] is -2.84%; in assay [2], -5.57%.

Take `Cc1cc2nn(CC(=O)N3CCOCC3)c(=O)n2c(Nc2ccc(C)c(F)c2)n1`: the Inhibition is reported as 15.64% in assay [1] and -0.78% in assay [2].

As to `O=C(Cn1nc2c3sc(N4CCCC4)nc3ncn2c1=O)Nc1cccc(Br)c1`, the Inhibition is given as 14.01% in assay [1] and 2.84% in assay [2].

Regarding `CC(C)Cn1c(=O)c2sccc2n2c(=O)n(CC(=O)NC(C)C)nc12`, the values for the Inhibition in assay [1] and in assay [2] were -11.46% and 2.58%, respectively.

In the case of `Cc1ccc(C)c(NC(=O)Cn2nc3c(SCc4ccc(Cl)cc4)nccn3c2=O)c1`, the Inhibition in assay [1] is 7.31%; in assay [2] it was -3.74%.

As for `Cc1ccc(Sc2nccn3c(=O)n(CC(=O)N4CCN(c5ccccc5F)CC4)nc23)c(C)c1`, the Inhibition in assay [1] is 2.97%; in assay [2] it was -4.29%.

As for `CCCCN(CC)c1ccc2nnc(CCc3nc(-c4ccc5c(c4)OCO5)no3)n2n1`, the Inhibition was -15.7% in assay [1] and 1.35% in assay [2].

With `COc1ccc(NC(=O)Cn2nc3c4cc(-c5ccc(Cl)cc5)nn4ccn3c2=O)c(OC)c1`, the Inhibition in assay [1] amounted to 9.6%; in assay [2], 5.1%.

Regarding `CCc1ccc(NC(=O)Cn2c(=O)c3nnc(C(C)C)n3c3ccccc32)cc1`, the values for the Inhibition in assay [1] and in assay [2] were 6.08% and 6.05%, respectively.

Turning to `Cc1ccc(-c2ccc3nn(Cc4cc(F)cc(F)c4)c(=O)n3n2)cc1C`, the results for the Inhibition in assay [1] and in assay [2] were 13.44% and 1.52%, respectively.

As to `O=C(Cn1nc2c(N3CCOCC3)nccn2c1=O)NCc1cc(F)cc(F)c1`, the Inhibition in assay [1] was 7.03%; in assay [2], -4.76%.

Regarding `CCc1ccccc1NC(=O)Cn1nc2n(C)c(=O)c3c(c(-c4ccccc4)cn3C)n2c1=O`, the Inhibition in assay [1] is 6.44%; in assay [2], -11.71%.

In the case of `COc1ccc(CCn2c(=O)c3sccc3n3c(=O)n(Cc4c(F)cccc4Cl)nc23)cc1OC`, the Inhibition is given as -2.47% in assay [1] and -5.54% in assay [2].

As to `CC(C)c1nnc2c(=O)n(CC(=O)Nc3ccccc3)c3ccccc3n12`, the Inhibition in assay [1] worked out at 12.53%; in assay [2], 4.36%.

In general, Inhibition refers to the change of the read-out against control, counted positive when it falls.
